Molecules are shown by their SMILES. Records with an inconclusive call do not appear. The source made the active and inactive calls. Unless noted, the call rests on the fitted dose curve.

A short description of assay [1]: Nuclear factor erythroid 2-related factor 2/antioxidant responsive element (Nrf2/ARE) small molecule agonists: qHTS cell viability counter screen in human keratinocytes (AID 1919968; active means well fitted curve in the direction sought with a large enough effect in the repeat runs; an effect the other way counts as inactive or inconclusive; further: nearly all actives have a fitted effect of over 55% in size; further: potency means the concentration at half of the fitted maximal effect). The gist of the method: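 Stably transfected HaCaT (KeratinoSens), 1,500/well. Test agents in DMSO were applied for 23 h, 37 C/5% CO2. CellTiter-Fluor was incubated 1 h before the fluorescence read.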
In general terms: In qHTS, concentration-response curves come from the screen itself.

Assay [2] has as its target Gonadotropin-releasing hormone receptor (Homo sapiens) (UniProt P30968). Nature of the assay: Human gonadotropin-releasing hormone receptor (GnRHR) small molecule agonists, calcium flux assay in GnRHR-HEK293 cells (AID 1920063). Further: nearly all actives have a fitted effect of over 35% in size. The gist of the method:
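Stable human GnRHR HEK293 line. 18 h plating, then calcium dye for 1 h at 37 C. Agonist-mode compound addition from DMSO stocks; fluorescence monitored 3 min.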
(Calcium assays in cells follow changes in intracellular calcium, usually with a dye or a luminescent sensor.)

Assay [3] has as its target KiSS-1 receptor (Homo sapiens) (UniProt Q969F8). Nature of the assay: Human kisspeptin (KISS1R) small molecule agonists, calcium flux assay in KISS1R-HEK293 cells (AID 1920064; active means well fitted curve in the direction sought with a large enough effect in the repeat runs; an effect the other way counts as inactive or inconclusive). The gist of the method: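 After overnight (18 h) culture at 37 C/5% CO2, human KISS1R-HEK293 cells received calcium dye for 1 h, then test compound; emission at 540 nm (excitation 480 nm) was tracked for 3 min.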

A short description of assay [4]: G protein-coupled receptor (GPCR) small molecule agonists, calcium flux assay: HEK293 wild type cell line counter screen (AID 1920065). The gist of the method:
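Following 18 h incubation at 37 C/5% CO2, plates got calcium dye for 1 h; compounds, ATP or DMSO were then pinned in and fluorescence followed kinetically (480/540 nm).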

A short description of assay [5]: p53 small molecule agonists, cell-based qHTS assay with human liver microsomes (AID 1963577).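 Further: p53 response element beta-lactamase reporter cells with liver microsomes plus NADPH.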 The gist of the method:
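Steps: plate p53RE-bla cells, incubate 5 h at 37 C; add compound in DMSO; add microsomes (0.5 mg/mL final) and NADPH (0.5 mg/mL final); incubate 16 h at 37 C; add LiveBLAzer, 2 h RT; read fluorescence.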

Assay [6] can be described thus: p53 small molecule agonists, cell-based qHTS assay with rat liver microsomes (AID 1963578). The gist of the method: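 Metabolic activation is supplied by rat liver microsomes with NADPH (each 0.5 mg/mL final). p53RE-bla cells incubate with compound 16 h at 37 C; reporter activity is measured by LiveBLAzer fluorescence.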
The nature of assay [7]: p53 small molecule agonists, cell-based qHTS assay with rat liver microsomes: qHTS cell viability counter screen (AID 1963580). Further: nearly all actives have a fitted effect of over 45% in size. The gist of the method:
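Cytotoxicity counter screen: intracellular ATP read by CellTiter-Glo luminescence in the p53 reporter wells. HCT-116 p53RE-bla cells were treated for 16 h at 37 C alongside rat liver microsomes and NADPH, each 0.5 mg/mL final.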

The nature of assay [8]: cAMP Responsive Elements (CRE) small molecule agonists, cell-based qHTS assay (AID 1963590). The gist of the method:
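Test agents in DMSO were incubated 3 h at 37 C/5% CO2 with CRE-bla HEK 293T cells seeded 18 h earlier; LiveBLAzer B/G FRET substrate was added and read after 2 h at room temperature.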

Assay [9] concerns the target Beta-2 adrenergic receptor (Homo sapiens) (UniProt P07550). Nature of the assay: Adrenergic beta2 receptor (ADRB2) small molecule antagonists, cell-based qHTS assay (AID 1963592). Further: series mostly up to about 92 µM; nearly all actives have a fitted effect of over 50% in size. The gist of the method: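 Assay format: CHO-ADRB2 cells, 18-20hr seeding at 37C/5% CO2, then compound plus 1nM isoproterenol agonist mix for 0.5hr RT. Homogeneous time-resolved fluorescence cAMP detection after 1hr, expressed as 665/615 nm ratio.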

Assay [10] shares this target. Nature of the assay: Adrenergic beta2 receptor (ADRB2) small molecule agonists, cell-based qHTS assay (AID 1963593).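 Further: CHO cells stably overexpressing human ADRB2.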 The gist of the method:
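CHO cells stably over-expressing ADRB2 were plated overnight at 37C, then dosed with compounds plus a stimulation mix containing 100uM IBMX and 25uM Ro-20-1724 for 0.5hr at room temperature. cAMP was measured by HTRF competition, 1hr.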

In assay [11] the target is D(2) dopamine receptor (Homo sapiens) (UniProt P14416). Nature of the assay: Dopamine D2 receptor (DRD2) small molecule agonists, cell-based qHTS assay (AID 1963594). Further: nearly all actives have a fitted effect of over 35% in size. The gist of the method:
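cAMP accumulation in DRD2-HEK293 cells measured by HTRF after 1 h detection; compounds added 10 min before NKH477 (200nM […]) forskolin-analogue stimulation, 30 min at room temperature, with Ro20-1724 present at 0.1 mM final.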

Assay [12] shares this target. Nature of the assay: Dopamine D2 receptor (DRD2) small molecule antagonists, cell-based qHTS assay (AID 1963595; active means well fitted inhibition curve with a large enough effect in the signal ratio in the repeat runs, with a control signal flat; the % refers to the signal ratio). The gist of the method:
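Cells were plated and grown for 24 h at 37 °C. Ro20-1724 (0.1 mM final) went in first, then compound for 10 min. NKH477 (200 nM) with quinpirole (12 nM) followed for 30 min at RT, then HTRF detection reagents for 1 h.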

Assay [13] can be described thus: p53 small molecule agonists, cell-based qHTS assay: qHTS cell viability counter screen (AID 1963581). Further: nearly all actives have a fitted effect of over 45% in size. The gist of the method:
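qHTS counter screen: 16 h compound exposure at 37 C of p53RE-bla HCT-116 cells (4,000 per well, seeded 5 h prior), cell viability by ATP luminescence.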

A short description of assay [14]: p53 small molecule agonists, cell-based qHTS assay (AID 1963582; active means well fitted activation curve with a large enough effect in the signal ratio in the repeat runs, not every such curve was filed as active; the % refers to the signal ratio). The gist of the method:
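Measured: fluorescence from cleaved LiveBLAzer substrate. System: p53RE-bla cells, 16 h compound treatment at 37 C, 2 h substrate step at room temperature.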

A short description of assay [15]: p53 small molecule agonists, cell-based qHTS assay with human liver microsomes: qHTS cell viability counter screen (AID 1963579). Further: nearly all actives have a fitted effect of over 45% in size. The gist of the method: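 After the 460/530 nm beta-lactamase read, CellTiter-Glo was added to the same wells and luminescence measured after 30 min at room temperature, giving viability of p53RE-bla cells treated 16 h with compounds plus microsomes and NADPH.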

Assay [16] has as its target 5-hydroxytryptamine receptor 2A (Homo sapiens) (UniProt P28223). Nature of the assay: 5-hydroxytryptamine receptor 2A (HTR2A) small molecule antagonists, cell-based qHTS assay (AID 1963586). Further: nearly all actives have a fitted effect of over 45% in size. The gist of the method:
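CHO cells stably expressing human HTR2A were plated for 18 h at 37 C, then loaded with calcium dye for 1 h. Compounds were preincubated 5 min at room temperature before DOI (4 nM solution) was added. Kinetic fluorescence was read for 3 min.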

Assay [17] has the same target. Nature of the assay: 5-hydroxytryptamine receptor 2A (HTR2A) small molecule agonists, cell-based qHTS assay (AID 1963587). Further: nearly all actives have a fitted effect of over 30% in size. The gist of the method: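 Kinetic calcium-flux fluorescence (2 min, 1 sec intervals) after compound addition in agonist mode. HTR2A-CHO cells were cultured 18 h, then dye-loaded 1 h at 37 C.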
The target of assay [18] is Muscarinic acetylcholine receptor M1 (Homo sapiens) (UniProt P11229). Nature of the assay: Cholinergic receptor muscarinic 1 (CHRM1) small molecule antagonists, cell-based qHTS assay (AID 1963588). Further: nearly all actives have a fitted effect of over 40% in size. The gist of the method:
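Compounds were tested at 15 concentrations in three independent runs. Dye-loaded CHRM1-CHO cells were exposed 5 min at room temperature before stimulation by acetylcholine added at 50nM. Intracellular calcium was read kinetically on FDSS for 3 min.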

Assay [19] shares this target. Nature of the assay: Cholinergic receptor muscarinic 1 (CHRM1) small molecule agonists, cell-based qHTS assay (AID 1963589). Further: nearly all actives have a fitted effect of over 35% in size. The gist of the method:
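Kinetic fluorescence (1 s intervals) of calcium-sensitive dye in human M1 CHO cells after compound addition; cells pre-incubated 18 h at 37 C/5% CO2 and dye-loaded 1 h.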

Assay [20] in a line: cAMP Responsive Elements (CRE) small molecule antagonists, cell-based qHTS assay (AID 1963591; active means well fitted inhibition curve with a large enough effect in the signal ratio in the repeat runs, not every such curve was filed as active; the % refers to the signal ratio). The gist of the method:
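Reporter line CRE-bla HEK 293T in dialyzed-FBS DMEM; cells preincubated 18 h, treated 3 h with compound plus NKH477 (0.25 uM final); LiveBLAzer FRET, 2 h RT.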

Sequence of KiSS-1 receptor (Homo sapiens) (Q969F8 whole entry, looked up): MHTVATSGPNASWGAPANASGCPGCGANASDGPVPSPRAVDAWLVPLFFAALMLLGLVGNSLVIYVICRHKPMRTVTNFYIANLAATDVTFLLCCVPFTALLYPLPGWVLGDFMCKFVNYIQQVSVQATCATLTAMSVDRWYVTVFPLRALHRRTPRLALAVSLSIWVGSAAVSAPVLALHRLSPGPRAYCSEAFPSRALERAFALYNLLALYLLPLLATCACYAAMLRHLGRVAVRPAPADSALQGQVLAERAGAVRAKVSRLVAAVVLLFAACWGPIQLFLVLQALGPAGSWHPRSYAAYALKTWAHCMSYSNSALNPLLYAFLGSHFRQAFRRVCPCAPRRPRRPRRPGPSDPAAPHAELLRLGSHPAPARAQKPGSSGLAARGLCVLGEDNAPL
Sequence of Muscarinic acetylcholine receptor M1 (Homo sapiens) (P11229 whole entry, looked up): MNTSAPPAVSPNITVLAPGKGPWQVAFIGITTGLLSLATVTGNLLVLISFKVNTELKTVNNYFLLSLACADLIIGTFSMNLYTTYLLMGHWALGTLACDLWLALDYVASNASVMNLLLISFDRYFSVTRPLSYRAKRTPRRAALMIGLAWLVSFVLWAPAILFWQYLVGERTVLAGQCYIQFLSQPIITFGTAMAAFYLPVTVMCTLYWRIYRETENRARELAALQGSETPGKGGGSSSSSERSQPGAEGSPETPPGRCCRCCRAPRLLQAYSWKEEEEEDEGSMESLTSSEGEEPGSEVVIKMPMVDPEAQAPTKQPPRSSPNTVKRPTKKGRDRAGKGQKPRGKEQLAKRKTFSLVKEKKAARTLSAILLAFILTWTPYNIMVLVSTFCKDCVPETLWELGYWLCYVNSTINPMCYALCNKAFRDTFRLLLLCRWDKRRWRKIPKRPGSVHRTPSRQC
Sequence of Beta-2 adrenergic receptor (Homo sapiens) (P07550 whole entry, looked up): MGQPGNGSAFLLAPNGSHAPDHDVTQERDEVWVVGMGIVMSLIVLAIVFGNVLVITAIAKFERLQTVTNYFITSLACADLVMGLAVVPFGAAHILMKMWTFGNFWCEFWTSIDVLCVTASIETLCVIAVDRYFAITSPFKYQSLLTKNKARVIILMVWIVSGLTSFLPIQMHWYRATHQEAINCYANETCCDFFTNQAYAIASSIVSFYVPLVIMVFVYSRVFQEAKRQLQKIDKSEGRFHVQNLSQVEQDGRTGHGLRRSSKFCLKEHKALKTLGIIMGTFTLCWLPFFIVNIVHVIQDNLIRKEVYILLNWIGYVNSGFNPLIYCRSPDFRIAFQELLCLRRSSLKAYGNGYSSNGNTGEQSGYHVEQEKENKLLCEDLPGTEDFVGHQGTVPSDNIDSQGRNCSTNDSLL
Sequence of Gonadotropin-releasing hormone receptor (Homo sapiens) (P30968 whole entry, looked up): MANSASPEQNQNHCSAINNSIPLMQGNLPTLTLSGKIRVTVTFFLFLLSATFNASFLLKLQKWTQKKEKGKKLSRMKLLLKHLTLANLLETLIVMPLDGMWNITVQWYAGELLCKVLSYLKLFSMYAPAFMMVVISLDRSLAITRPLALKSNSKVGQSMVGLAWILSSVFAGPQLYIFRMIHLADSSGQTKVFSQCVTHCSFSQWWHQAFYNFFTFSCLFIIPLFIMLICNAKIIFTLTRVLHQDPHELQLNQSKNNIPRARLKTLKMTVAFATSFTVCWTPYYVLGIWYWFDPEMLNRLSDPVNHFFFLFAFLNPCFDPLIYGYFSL
Sequence of 5-hydroxytryptamine receptor 2A (Homo sapiens) (P28223 whole entry, looked up): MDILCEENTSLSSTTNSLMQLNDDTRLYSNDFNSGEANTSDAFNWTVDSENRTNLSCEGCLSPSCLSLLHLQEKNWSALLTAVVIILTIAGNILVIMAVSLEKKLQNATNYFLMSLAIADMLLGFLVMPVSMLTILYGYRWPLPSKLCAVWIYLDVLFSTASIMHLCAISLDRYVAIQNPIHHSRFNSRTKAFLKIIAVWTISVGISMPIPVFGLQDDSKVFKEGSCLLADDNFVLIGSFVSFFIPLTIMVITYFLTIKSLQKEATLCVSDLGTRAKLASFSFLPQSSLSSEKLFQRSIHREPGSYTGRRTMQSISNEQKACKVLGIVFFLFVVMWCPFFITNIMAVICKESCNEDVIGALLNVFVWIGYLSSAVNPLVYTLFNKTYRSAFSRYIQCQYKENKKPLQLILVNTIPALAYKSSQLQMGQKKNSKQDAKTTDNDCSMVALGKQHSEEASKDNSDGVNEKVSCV
Sequence of D(2) dopamine receptor (Homo sapiens) (P14416 whole entry, looked up): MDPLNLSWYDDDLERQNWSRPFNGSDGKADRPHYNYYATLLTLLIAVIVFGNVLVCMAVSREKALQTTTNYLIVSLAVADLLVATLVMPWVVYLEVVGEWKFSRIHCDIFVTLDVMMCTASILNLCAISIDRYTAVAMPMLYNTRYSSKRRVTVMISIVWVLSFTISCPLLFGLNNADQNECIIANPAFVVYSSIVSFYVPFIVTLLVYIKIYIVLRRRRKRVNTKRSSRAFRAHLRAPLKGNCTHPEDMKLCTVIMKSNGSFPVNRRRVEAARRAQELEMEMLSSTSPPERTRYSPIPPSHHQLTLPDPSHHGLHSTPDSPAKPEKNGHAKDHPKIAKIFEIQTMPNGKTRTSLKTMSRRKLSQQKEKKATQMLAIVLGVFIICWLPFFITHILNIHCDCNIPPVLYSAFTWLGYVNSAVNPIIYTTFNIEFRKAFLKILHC

Regarding `CO[C@@H]1[C@@H](OC)[C@H](C)[C@@](O)(CC(=O)O)O[C@H]1[C@H](C)[C@H]1O[C@@]2(CC[C@@](C)([C@H]3CC[C@@](C)([C@@H]4O[C@@H]([C@H]5O[C@](C)(O)[C@H](C)C[C@@H]5C)C[C@@H]4OC4C[C@H](OC)[C@@H](OC)[C@H](C)O4)O3)O2)C[C@H](O)[C@H]1C` (stereo partly drawn), in [1], the Potency was 237 nM (active). Moreover, the Potency result in assay [2], in assay [3], in [4], in assay [5], in assay [6] and in assay [7] was “inactive” throughout. Besides, the Potency entry in assay [8], in assay [9], in assay [10], in assay [11] and in [12] was “inactive” each time.

On to `CS(=O)(=O)Nc1ccc([N+](=O)[O-])cc1Oc1ccccc1`, for which the Potency entry in [1], in assay [2], in assay [3], in [4], in [5] and in assay [6] was “inactive” throughout. In addition, the Potency entry in assay [7], in assay [13], in assay [14], in assay [8], in assay [9] and in [10] was “inactive” in each case. Besides, the Potency entry in assay [11] and in assay [12] was “inactive” each time.

With `Cc1cccc(OCCOc2cccc(C)c2)c1`, the Potency result in assay [1], in [2], in [3], in assay [4], in [5] and in assay [6] was “inactive” each time. Also, the Potency entry in assay [15], in [13], in assay [14], in assay [16], in [17] and in assay [18] was “inactive” throughout. Besides, the Potency entry in [19], in [9], in assay [11] and in assay [12] was “inactive” each time.

Regarding `C=CCCCCCC`, the Potency entry in assay [1], in [2], in assay [3], in assay [4], in [5] and in [6] was “inactive” in each case. For the same compound, the Potency entry in assay [13], in [14], in [16], in assay [17], in [18] and in assay [19] was “inactive” throughout. Moreover, the Potency result in assay [8], in assay [20], in assay [9], in assay [10], in assay [11] and in [12] was “inactive” throughout.

On to `OC[C@H]1O[C@@H](OCCc2ccc(O)cc2)[C@H](O)[C@@H](O)[C@@H]1O`, for which the Potency result in assay [1], in assay [2], in assay [3], in assay [4], in assay [5] and in assay [6] was “inactive” each time. The Potency result in assay [7], in assay [13], in [14], in assay [16], in assay [18] and in [8] was “inactive” each time. In addition, the Potency result in [20], in assay [9], in [10] and in assay [12] was “inactive” in each case.

On to `CC(C)=CC(C)(C)C`, for which the Potency entry in assay [1], in assay [2], in assay [3], in assay [4], in assay [5] and in assay [6] was “inactive” throughout. Also, the Potency result in assay [7], in assay [13], in [14], in assay [16], in assay [17] and in [18] was “inactive” throughout. For the same compound, the Potency entry in [19], in assay [20], in assay [9], in assay [11] and in [12] was “inactive” each time.

As for `O=C(O)Cc1ccc(Cl)cc1Cl`, the Potency entry in [1], in [2], in [3], in assay [4], in assay [5] and in assay [6] was “inactive” in each case. The Potency entry in assay [7], in assay [13], in assay [14], in [16], in [17] and in [18] was “inactive” throughout. Further, the Potency result in [19], in assay [8], in assay [9], in assay [10] and in assay [12] was “inactive” in each case.

Take `O=C(O)CCCCCCCCCCCBr`: the Potency result in assay [1], in [2], in [3], in assay [4], in assay [5] and in assay [6] was “inactive” throughout. Also, the Potency result in [7], in assay [16], in assay [17], in [18], in assay [9] and in assay [11] was “inactive” in each case. Also, the Potency entry in assay [12] is “inactive”.

Source of the values: PubChem BioAssay (Tox21).
